The source made the active and inactive calls. Unless noted, the rule behind the calls is not given here.
Columns and labels:
[1] = compounds binding Alexa647 anti-His antibody – biochemical, small-molecule microarray, 635 nm fluorescence, artefact control for SMM control protein annotation, primary screen (AID 1128); details: higher = more signal;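 note: score merges feature fluorescence with signal-to-noise for each printed compound spot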
[2] = test system: Human papillomavirus type 1a E7 protein (residues 1-88); assay: HPV1a E7 small-molecule binders, primary screen, biochemical, small-molecule microarray, residues 1-88, 635 nm (AID 1129); details: small-molecule microarray binding, fluorescence 635 nm; higher = more signal
[3] = target: Focal adhesion kinase 1 (Homo sapiens) (UniProt Q05397); assay: PTK2 protein binding on printed compound slides – biochemical, small-molecule microarray, 635/667 nm fluorescence, BSA, DTT, primary screen (AID 1130); details: 635 nm fluorescence, higher = more signal;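 note: composite of spot emission at 667 nm and signal to noise over triplicate slides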
Focal adhesion kinase 1 (Homo sapiens), sequence (Q05397 whole entry, looked up): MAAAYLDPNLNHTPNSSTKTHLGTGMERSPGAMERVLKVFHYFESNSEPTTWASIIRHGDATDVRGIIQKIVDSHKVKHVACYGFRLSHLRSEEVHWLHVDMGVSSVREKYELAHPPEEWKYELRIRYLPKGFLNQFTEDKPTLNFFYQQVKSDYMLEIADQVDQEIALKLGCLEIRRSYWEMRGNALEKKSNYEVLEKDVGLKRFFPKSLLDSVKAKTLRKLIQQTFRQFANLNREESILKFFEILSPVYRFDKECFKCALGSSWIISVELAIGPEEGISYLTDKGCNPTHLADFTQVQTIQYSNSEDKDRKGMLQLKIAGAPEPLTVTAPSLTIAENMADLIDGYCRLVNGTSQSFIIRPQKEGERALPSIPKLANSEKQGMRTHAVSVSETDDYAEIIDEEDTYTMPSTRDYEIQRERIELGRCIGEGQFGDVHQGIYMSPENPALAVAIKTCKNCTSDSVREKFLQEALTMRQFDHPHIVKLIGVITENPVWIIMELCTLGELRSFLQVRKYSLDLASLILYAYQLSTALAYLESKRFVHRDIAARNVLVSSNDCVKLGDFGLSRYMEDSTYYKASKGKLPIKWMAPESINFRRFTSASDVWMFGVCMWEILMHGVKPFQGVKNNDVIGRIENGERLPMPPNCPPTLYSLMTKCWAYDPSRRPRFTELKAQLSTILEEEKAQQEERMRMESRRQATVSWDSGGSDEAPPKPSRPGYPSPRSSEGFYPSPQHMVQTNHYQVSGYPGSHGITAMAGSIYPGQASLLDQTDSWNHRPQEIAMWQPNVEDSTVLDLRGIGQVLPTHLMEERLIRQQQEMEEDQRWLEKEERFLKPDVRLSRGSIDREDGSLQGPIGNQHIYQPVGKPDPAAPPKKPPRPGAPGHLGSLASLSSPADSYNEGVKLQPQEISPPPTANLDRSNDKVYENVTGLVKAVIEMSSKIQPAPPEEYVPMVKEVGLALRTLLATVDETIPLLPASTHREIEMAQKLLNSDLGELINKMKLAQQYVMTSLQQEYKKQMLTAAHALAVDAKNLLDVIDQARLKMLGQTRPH

[4] = test system: Fibrinogen (Alexa647-labelled); assay: Alexa647-fibrinogen binding to printed small molecules – biochemical, small-molecule microarray, 635/667 nm fluorescence, artefact control for SMM control-protein annotation, profiling panel (AID 1131); details: fibrinogen-A647 binding fluorescence, higher = more signal;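 note: z-score merges 667 nm fluorescence with per-spot signal-to-noise over triplicate slides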
[5] = target: Follistatin (Homo sapiens) (UniProt P19883); assay: FST protein binding to printed compounds – biochemical, small-molecule microarray, 635/667 nm fluorescence, primary screen (AID 1132); details: 635 nm fluorescence, higher = more signal
Follistatin (Homo sapiens), sequence (P19883 whole entry, looked up): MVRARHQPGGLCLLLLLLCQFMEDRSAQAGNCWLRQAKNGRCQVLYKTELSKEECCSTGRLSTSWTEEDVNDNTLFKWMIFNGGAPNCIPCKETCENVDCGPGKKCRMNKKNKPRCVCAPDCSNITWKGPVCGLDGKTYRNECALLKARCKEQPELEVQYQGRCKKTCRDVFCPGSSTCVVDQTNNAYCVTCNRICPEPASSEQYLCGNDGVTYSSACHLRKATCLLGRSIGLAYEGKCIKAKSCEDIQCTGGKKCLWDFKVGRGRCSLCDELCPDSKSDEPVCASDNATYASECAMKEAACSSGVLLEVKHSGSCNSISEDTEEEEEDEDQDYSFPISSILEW

[6] = target: Fibroblast growth factor 2 (Homo sapiens) (UniProt P09038); assay: basic fibroblast growth factor binding to printed compounds – biochemical, small-molecule microarray, 635/667 nm fluorescence, primary screen (AID 1133); details: FGF2, fluorescence 635/667, higher = more signal
Fibroblast growth factor 2 (Homo sapiens), sequence (P09038 whole entry, looked up): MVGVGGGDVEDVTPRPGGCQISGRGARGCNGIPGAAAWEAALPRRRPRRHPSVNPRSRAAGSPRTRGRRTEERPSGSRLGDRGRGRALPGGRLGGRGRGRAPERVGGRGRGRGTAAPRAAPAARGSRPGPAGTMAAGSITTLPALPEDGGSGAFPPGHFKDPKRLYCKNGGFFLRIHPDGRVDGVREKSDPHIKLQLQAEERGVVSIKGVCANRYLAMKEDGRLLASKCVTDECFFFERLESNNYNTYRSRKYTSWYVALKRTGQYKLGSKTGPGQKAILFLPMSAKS

[7] = JC-1 mitochondrial potential readout, lung cancer cells – cell-based, A549, JC-1 fluorescence, basal, 24 h, 100 nL, profiling panel (AID 1138); details: higher = more signal;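 note: A549 lung adenocarcinoma cells under basal conditions with no added stimulus; test concentration not given here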
Lefty1 = Lefty1 protein binding to printed compounds – biochemical, small-molecule microarray, 635/667 nm fluorescence, primary screen (AID 1139); details: fluorescence 635/667, higher = more signal
[8] = test system: wheat germ agglutinin (Triticum aestivum), Alexa647-labelled; assay: Alexa647-WGA lectin binding to printed small molecules – biochemical, small-molecule microarray, 635/667 nm fluorescence, artefact control for SMM control-protein annotation, profiling panel (AID 1140); details: WGA-A647 binding, 635 nm fluorescence, higher = more signal;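 note: score merges 667 nm feature emission with signal to noise over triplicate slides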
[9] = target: Luciferin 4-monooxygenase (Photinus pyralis) (UniProt P08659); assay: inhibition of purified Photinus pyralis luciferase – biochemical, luminescence, purified enzyme, 2006 set, primary screen (AID 1141); details: purified firefly luciferase, SteadyGlo luminescence, 30 min; higher = more signal, called active from +8 up or from −8 down;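 note: cell-free assay with purified firefly luciferase at 100 ng per well in PBS; test concentration not given here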
Luciferin 4-monooxygenase (Photinus pyralis), sequence (P08659 whole entry, looked up): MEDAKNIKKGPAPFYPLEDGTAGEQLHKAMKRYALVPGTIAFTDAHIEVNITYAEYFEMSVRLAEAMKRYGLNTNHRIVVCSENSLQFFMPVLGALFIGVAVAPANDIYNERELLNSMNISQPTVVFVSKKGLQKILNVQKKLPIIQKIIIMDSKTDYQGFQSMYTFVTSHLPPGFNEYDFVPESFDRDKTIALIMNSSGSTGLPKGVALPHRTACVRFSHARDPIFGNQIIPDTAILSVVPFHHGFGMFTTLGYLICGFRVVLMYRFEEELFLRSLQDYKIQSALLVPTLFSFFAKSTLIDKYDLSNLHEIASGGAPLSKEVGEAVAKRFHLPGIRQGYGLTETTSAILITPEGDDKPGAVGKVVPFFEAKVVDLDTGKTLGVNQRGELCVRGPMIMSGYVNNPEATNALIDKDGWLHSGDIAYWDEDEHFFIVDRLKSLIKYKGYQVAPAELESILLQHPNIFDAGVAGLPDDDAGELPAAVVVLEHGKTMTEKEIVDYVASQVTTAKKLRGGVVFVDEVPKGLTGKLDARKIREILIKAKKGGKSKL

[10] = test system: Wnt5a (protein binding on small-molecule microarray); assay: small molecules binding Wnt5a protein – biophysical, small-molecule microarray, 635/667 nm fluorescence, primary screen (AID 1142); details: 635 nm fluorescence, higher = more signal;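 note: fluorescence read at 667 nm with signal to noise per printed feature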
[11] = ATP-based viability of Huh7 replicon cells – cell-based, CellTiter-Glo luminescence, basal, 48 h, cytotoxicity control for HCV replication inhibitor project, primary screen (AID 1143); details: higher = more signal, called active from +8 up or from −8 down;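 note: Huh7 hepatoma cells carrying a hepatitis C replication reporter with no stimulus; test concentration not given here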
[12] = Pseudomonas biofilm growth suppression – PAO1 strain, BacTiter-Glo luminescence, LB-PBS, primary screen (AID 1144); details: P. aeruginosa PAO1 biofilm, 12 h, higher = more signal
[13] = basal CRE-LacZ reporter activity in PC12 – cell-based, unstimulated, primary screen (AID 1145); details: no forskolin, luminescence, 4.5 h, higher = more signal, called active from +8 up or from −8 down
[14] = forskolin-driven CRE-LacZ activity in PC12 – cell-based, CRE-LacZ reporter, forskolin-stimulated, primary screen (AID 1146); details: luminescence, 4.5 h, higher = more signal, called active from +8 up or from −8 down;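 note: PC12 cells with 6xCRE LacZ reporter stimulated by forskolin 10 µM; beta-galactosidase reporter signal reflecting CREB driven transcription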
[15] = target: Streptavidin (Streptomyces avidinii) (UniProt P22629); assay: compounds binding control protein streptavidin – biophysical, small-molecule microarray, 635/667 nm fluorescence, artefact control for SMM compound annotation, primary screen (AID 1147); details: higher = more signal;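 note: signal reflects streptavidin binding to arrayed compounds as a control protein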
Streptavidin (Streptomyces avidinii), sequence (P22629 whole entry, looked up): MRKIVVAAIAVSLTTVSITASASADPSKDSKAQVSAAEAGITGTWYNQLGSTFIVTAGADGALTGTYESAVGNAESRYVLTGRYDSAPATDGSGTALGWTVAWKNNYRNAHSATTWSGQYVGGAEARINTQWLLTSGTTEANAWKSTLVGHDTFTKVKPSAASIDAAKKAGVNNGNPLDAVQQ

[16] = probe aInhba binding on compound microarray – biochemical, small-molecule microarray, 635/667 nm fluorescence, primary screen (AID 1148); details: higher = more signal;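 note: score merges 667nm spot fluorescence with signal-to-noise for antibody binding to printed compounds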
Torsin-1A (Homo sapiens) [17] = target: Torsin-1A (Homo sapiens) (UniProt O14656); assay: TOR1A wild-type binding on microarray – cell lysate, small-molecule microarray, lysate, 635/667 nm, primary screen (AID 1149); details: COS7 hTOR1A-WT lysate, 635 nm fluorescence, higher = more signal
Torsin-1A (Homo sapiens), sequence (O14656 whole entry, looked up): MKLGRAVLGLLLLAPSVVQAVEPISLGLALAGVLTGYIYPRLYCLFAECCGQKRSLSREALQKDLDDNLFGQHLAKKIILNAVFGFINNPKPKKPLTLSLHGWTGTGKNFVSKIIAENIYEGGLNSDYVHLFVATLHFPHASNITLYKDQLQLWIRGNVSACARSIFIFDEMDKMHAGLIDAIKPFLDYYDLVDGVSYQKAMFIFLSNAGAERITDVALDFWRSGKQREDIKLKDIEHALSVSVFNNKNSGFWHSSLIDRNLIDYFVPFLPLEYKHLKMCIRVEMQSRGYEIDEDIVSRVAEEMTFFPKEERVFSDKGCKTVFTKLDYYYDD

Torsin-1A (Homo sapiens) [18] = target: Torsin-1A (Homo sapiens) (UniProt O14656); assay: torsin A mutant lysate binding on microarrays – cell lysate, small-molecule microarray, COS7 lysate, 635/667 nm fluorescence, primary screen (AID 1150); details: COS7 hTOR1A mutant lysate, 635 nm fluorescence, higher = more signal;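 note: score pools 667 nm emission and signal to noise measuring lysate protein binding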
[19] = test system: Sonic hedgehog protein (Shh); assay: Sonic hedgehog microarray binding compounds – biochemical, small-molecule microarray, 635/667 nm fluorescence, primary screen (AID 1151); details: 635 nm fluorescence, higher = more signal;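 note: Shh protein binding to compounds spotted on small-molecule microarray slides; score combines spot fluorescence intensity with signal-to-noise across triplicate slides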

SMILES	composite z-score [1]	composite z-score [2]	composite z-score [3]	composite z-score [4]	composite z-score [5]	composite z-score [6]	z-score [7]	composite z-score (Lefty1)	composite z-score [8]	z-score [9]	composite z-score [10]	z-score [11]	z-score [12]	z-score [13]	z-score [14]	composite z-score [15]	composite z-score [16]	composite z-score (Torsin-1A (Homo sapiens) [17])	composite z-score (Torsin-1A (Homo sapiens) [18])	composite z-score [19]
C=C(C(=O)CC[C@H](OC(=O)c1ccccc1-c1ccccc1C(=O)O)c1ccccc1OCCO)C(C)C	-0.0781	0.909	0.0778	-0.115	0.991	1.24	0.743	1.01	0.423	-1.29 (inactive)	0.121	-0.594 (inactive)	-0.0112 (inactive)	3.25 (inactive)	1.19 (inactive)	-0.344	0.0569	0.659	0.34	1.49
O=C1OCCC=C[C@H]2OC34C=CCN(c5ccc(Cl)cc5)C(=O)[C@H]3N(CCCCCCO)C(=O)[C@@H]4C12 (stereo not given in full)	-0.6	-0.611	-0.469	-1.17	-0.841	-1.12	2.21	-0.831	-0.533	-1.65 (inactive)	-0.365	-0.352 (inactive)	0.358 (inactive)	0.0645 (inactive)	-1.34 (inactive)	-0.985	0.0333	0.132	-0.175	-0.341
CO[C@H]1O[C@H](CO)[C@@H](OC(=O)Nc2cccc(F)c2)[C@H](OC(=O)Nc2ccccc2-c2ccccc2)[C@H]1OC(=O)Nc1ccccc1-c1ccccc1	2.69	1.28	0.55	0.986	1.32	1.5	-0.498	1.14	0.474	0.372 (inactive)	0.828	-5.99 (inactive)	0.0177 (inactive)	0.951 (inactive)	-0.986 (inactive)	0.379	0.208	0.937	0.663	1.23
COC(=O)[C@@]1(Cc2ccccc2)[C@H]2c3cc(C(=O)N4CCCC4)n(CCSCCO)c3C[C@H]2CN1C(=O)c1ccccc1	2.38	1.21	0.776	0.975	0.337	0.101	0.451	0.0341	0.844	0.103 (inactive)	0.554	-1.17 (inactive)	0.019 (inactive)	0.387 (inactive)	2.14 (inactive)	1.15	0.545	0.424	0.989	0.0779
[N-]=[N+]=Nc1ccccc1C[C@]1(C(=O)O)N=C(c2ccc(OCCCO)cc2)O[C@H]1c1ccccc1	0.133	0.612	-0.0641	0.282	0.968	-0.619	0.12	-0.605	0.801	-3.91 (inactive)	0.0269	-0.218 (inactive)	-0.54 (inactive)	2.53 (inactive)	-0.522 (inactive)	0.261	0.189	1.05	1.45	-0.536
C[C@]1(C(=O)NCCN2CCOCC2)c2ccccc2C(=O)N(Cc2cc(F)cc(C(F)(F)F)c2)[C@H]1c1ccc(CO)cc1	3.12	0.917	0.746	0.91	0.89	-0.0787	0.815	0.443	0.294	1.05 (inactive)	-0.187	-1.39 (inactive)	-1.32 (inactive)	-0.385 (inactive)	-0.909 (inactive)	0.0519	0.027	1.82	1.84	1.86
O=C1O[C@H](c2ccccc2)[C@H](c2ccccc2)N2[C@H]1[C@@H](C(=O)O)[C@]1(C(=O)Nc3ccc(C#CC4(O)CCCCCC4)cc31)[C@H]2c1ccc(O)cc1	0.401	0.391	0.016	-0.132	-0.0848	-0.201	-0.697	0.0963	0.211	-0.828 (inactive)	-0.243	-3.06 (inactive)	-2.13 (inactive)	-1.29 (inactive)	-1.14 (inactive)	-0.467	-0.152	-0.449	0.198	-0.335
COCCOC(=O)N1C(=O)[C@@]2(c3ccccc31)[C@H](c1ccc(OCCO)cc1)N1[C@H](c3ccccc3)[C@H](c3ccccc3)OC(=O)[C@H]1[C@@H]2C(=O)N1CCCCCCC1	3.91	1.37	4.76	0.995	1.55	1.99	-1.75	1.92	1.76	-0.659 (inactive)	2.44	-2.59 (inactive)	-0.302 (inactive)	-0.329 (inactive)	3.39 (inactive)	4.09	2.11	3.76	3.68	2.29
CC1(C)C(=O)C(c2ccccc2)=C2CN3C(=O)N(CCc4ccccc4)C(=O)C3(Cc3ccc(C(F)(F)F)cc3)C=C21 (stereo not given)	0.478	1.21	1.32	0.414	0.376	-0.729	0.37	-0.285	0.57	1.24 (inactive)	0.437	-1.29 (inactive)	0.332 (inactive)	-0.379 (inactive)	0.866 (inactive)	1.19	0.196	-0.102	0.608	-1.01

— PubChem BioAssay
